Reference: PubChem BioAssay (EPA / NIEHS)
Active and inactive are the calls of the source. Rule for the calls: active = hit-call score of the fitted dose curve at least 0.9, where 1 is the maximum; inactive = score below 0.9.

Assays:
Details in all cases: mRNA level, 48 h; actives raise or lower the signal
[1] = read-out: ABC Transporter (ABCB1), ABCB1 (gene 5243); experiment: LTEA_HepaRG_ABCB1: Life Technologies and Expression Analysis (LTEA) Assay for ABC Transporter (ABCB1) using HepaRG (AID 2283460)
Method in brief: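 HepaRG cells exposed in duplicate for 48 h in serum-free induction medium to eight half-log concentrations up to 100 uM in 0.5% DMSO. ABCB1 mRNA quantified by qRT-PCR, normalised to ACTB, GAPDH and POLR2A; fitted bidirectionally versus DMSO.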

[2] = read-out: growth arrest and DNA damage 45 (GADD45B), GADD45B (gene 4616); experiment: LTEA_HepaRG_GADD45B: Life Technologies and Expression Analysis (LTEA) Assay for growth arrest and DNA damage 45 (GADD45B) using HepaRG (AID 2283461)
Method in brief: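 qRT-PCR read-out (Fluidigm TaqMan, housekeeping-normalized) of mRNA change in human HepaRG cells after 48 h chemical exposure; 8-point curve, top 100 uM, half-log steps, 0.5% DMSO vehicle; gain or loss fitted relative to DMSO baseline.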

[3] = read-out: ABC Transporter (ABCC3), ABCC3 (gene 8714); experiment: LTEA_HepaRG_ABCC3: Life Technologies and Expression Analysis (LTEA) Assay for ABC Transporter (ABCC3) using HepaRG (AID 2283462)
Method in brief: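 qRT-PCR read-out of ABCC3 transcript, normalized to three housekeeping genes (ACTB, GAPDH, POLR2A), after 48 h chemical exposure of human HepaRG cells. Eight half-log concentrations, highest 100 uM, in 0.5% DMSO; gain or loss fitted relative to DMSO baseline.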

[4] = read-out: ABC Transporter (ABCB11), ABCB11 (gene 8647); experiment: LTEA_HepaRG_ABCB11: Life Technologies and Expression Analysis (LTEA) Assay for ABC Transporter (ABCB11) using HepaRG (AID 2283463)
Method in brief: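 Differentiated human HepaRG cells in serum-free induction medium, dosed in duplicate for 48 h. Eight-point half-log series from 100 uM in 0.5% DMSO; ABCB11 mRNA by qRT-PCR, normalized to ACTB, GAPDH, POLR2A, fitted bidirectionally versus DMSO.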

[5] = read-out: ABC Transporter (ABCC2), ABCC2 (gene 1244); experiment: LTEA_HepaRG_ABCC2: Life Technologies and Expression Analysis (LTEA) Assay for ABC Transporter (ABCC2) using HepaRG (AID 2283464)
Method in brief: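 qRT-PCR (TaqMan, Fluidigm array) read-out of ABCC2 mRNA, normalized to three housekeeping genes. Differentiated HepaRG cells were treated 48 h in serum-free induction medium with 8-point half-log series from 100 uM in 0.5% DMSO; curves fitted bidirectionally relative to DMSO.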

[6] = read-out: Broad substrate specificity ATP-binding cassette transporter ABCG2 (Homo sapiens) (UniProt Q9UNQ0); experiment: LTEA_HepaRG_ABCG2: Life Technologies and Expression Analysis (LTEA) Assay for ABC Transporter (ABCG2) using HepaRG (AID 2283465)
Method in brief: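 Differentiated HepaRG cells were exposed for 48 h in serum-free induction medium to 8 half-log concentrations, top 100 uM, in 0.5% DMSO. ABCG2 mRNA was measured by qRT-PCR, normalized to ACTB, GAPDH and POLR2A, with bidirectional fitting versus DMSO.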

[7] = read-out: ATP-citrate lyase (ACLY), ACLY (gene 47); experiment: LTEA_HepaRG_ACLY: Life Technologies and Expression Analysis (LTEA) Assay for ATP-citrate lyase (ACLY) using HepaRG (AID 2283466)
Method in brief: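 Differentiated HepaRG cells exposed 48 h in serum-free induction medium to eight half-log concentrations up to 100 uM in 0.5% DMSO, duplicates. Transcript measured by Fluidigm TaqMan qRT-PCR, normalized to ACTB, GAPDH, POLR2A; bidirectional fit versus DMSO.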

[8] = read-out: Peroxisomal acyl-coenzyme A oxidase 1 (ACOX1) gene, ACOX1 (gene 51); experiment: LTEA_HepaRG_ACOX1: Life Technologies and Expression Analysis (LTEA) Assay for Peroxisomal acyl-coenzyme A oxidase 1 (ACOX1) gene using HepaRG (AID 2283467)
Method in brief: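 HepaRG cells, plated 48 h then switched to serum-free induction medium, were exposed in duplicate for 48 h to 8-point half-log concentrations up to 100 uM in 0.5% DMSO. ACOX1 mRNA was measured by qRT-PCR, normalized to ACTB/GAPDH/POLR2A, and fitted bidirectionally versus DMSO.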

[9] = read-out: Bcl-2 (BAD) gene, BAD (gene 572); experiment: LTEA_HepaRG_BAD: Life Technologies and Expression Analysis (LTEA) Assay for Bcl-2 (BAD) gene using HepaRG (AID 2283469)
Method in brief: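 Differentiated HepaRG cells were exposed in duplicate in 0.5% DMSO for 48 h to eight-point half-log concentrations up to 100 uM. BAD mRNA was measured by Fluidigm TaqMan qRT-PCR, normalized to ACTB, GAPDH and POLR2A, and fitted bidirectionally against DMSO.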

[10] = read-out: Bcl-2 (BAX) gene, BAX (gene 581); experiment: LTEA_HepaRG_BAX: Life Technologies and Expression Analysis (LTEA) Assay for Bcl-2 (BAX) gene using HepaRG (AID 2283470)
Method in brief: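 HepaRG (human liver), 48 h exposure, duplicate wells. 8-pt curve, half-log from 100 uM, 0.5% DMSO. BAX transcript by TaqMan qRT-PCR; ACTB/GAPDH/POLR2A normalization; gain or loss vs DMSO baseline.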

BCL2L11 (gene 10018) = experiment: LTEA_HepaRG_BCL2L11: Life Technologies and Expression Analysis (LTEA) Assay for Bcl-2 (BCL2L11) gene using HepaRG (AID 2283473)
Method in brief: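 HepaRG, 48 h exposure, 8-pt half-log series from 100 uM in 0.5% DMSO, duplicates; qRT-PCR (Fluidigm TaqMan) for BCL2L11, housekeeping-normalized; bidirectional curve fit relative to DMSO baseline.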

[11] = read-out: Apolipoprotein A-V (APOA5) gene, APOA5 (gene 116519); experiment: LTEA_HepaRG_APOA5: Life Technologies and Expression Analysis (LTEA) Assay for Apolipoprotein A-V (APOA5) gene using HepaRG (AID 2283474)
Method in brief: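 HepaRG, 48 h chemical exposure in serum-free induction medium, 8-pt half-log series (top 100 uM), 0.5% DMSO vehicle, duplicates. Readout: APOA5 mRNA by qRT-PCR, housekeeping-normalized; bidirectional fit vs DMSO baseline.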

[12] = read-out: Apoptosis regulator Bcl-2 (Homo sapiens) (UniProt P10415); experiment: LTEA_HepaRG_BCL2: Life Technologies and Expression Analysis (LTEA) Assay for Bcl-2 gene using HepaRG (AID 2283475)
Method in brief: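 HepaRG, plated 48 h then switched to serum-free induction medium; dosed 48 h, 8 conc. (max 100 uM, half-log steps), duplicate, 0.5% DMSO. Lysis in RLT, RNA isolated, TaqMan qRT-PCR for BCL2; ACTB/GAPDH/POLR2A normalisation; bidirectional fit vs DMSO.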

[13] = read-out: Bcl-2 (BID) gene, BID (gene 637); experiment: LTEA_HepaRG_BID: Life Technologies and Expression Analysis (LTEA) Assay for Bcl-2 (BID) gene using HepaRG (AID 2283476)
Method in brief: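 Transcript levels of BID, measured by qRT-PCR and normalized to three housekeeping genes, were fitted bidirectionally against DMSO controls. Cells were HepaRG, dosed 48 h at up to 100 uM.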

Caspase-3 (Homo sapiens) = Caspase-3 (Homo sapiens) (UniProt P42574); experiment: LTEA_HepaRG_CASP3: Life Technologies and Expression Analysis (LTEA) Assay for cysteine-aspartic acid protease (CASP3) using HepaRG (AID 2283477)
Sequence of Caspase-3 (Homo sapiens) (P42574 whole entry, looked up): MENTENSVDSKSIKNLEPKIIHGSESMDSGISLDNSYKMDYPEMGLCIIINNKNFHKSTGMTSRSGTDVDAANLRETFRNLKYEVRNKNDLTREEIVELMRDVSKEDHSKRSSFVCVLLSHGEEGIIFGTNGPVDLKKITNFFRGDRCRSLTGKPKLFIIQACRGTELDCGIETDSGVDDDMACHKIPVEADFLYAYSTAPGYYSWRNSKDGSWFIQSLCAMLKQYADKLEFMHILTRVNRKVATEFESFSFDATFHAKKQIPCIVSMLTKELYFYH
Method in brief: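 HepaRG, 48 h exposure, 8 conc. (top 100 uM, half-log steps, duplicate), 0.5% DMSO vehicle; qRT-PCR of CASP3 transcript, housekeeping-normalised (ACTB/GAPDH/POLR2A); bidirectional curve fit vs DMSO baseline.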

[14] = read-out: Cytochrome P450 (CYP24A1), CYP24A1 (gene 1591); experiment: LTEA_HepaRG_CYP24A1: Life Technologies and Expression Analysis (LTEA) Assay for Cytochrome P450 (CYP24A1) using HepaRG (AID 2283478)
Method in brief: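 qRT-PCR read-out: CYP24A1 transcript levels normalized to three housekeeping genes, bidirectional curve fits against 0.5% DMSO baseline. Human HepaRG cells treated 48 h with chemicals at eight concentrations from 100 uM in half-log steps.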

[15] = read-out: Alkaline Phosphatase, Placental (ALPP) gene, ALPP (gene 250); experiment: LTEA_HepaRG_ALPP: Life Technologies and Expression Analysis (LTEA) Assay for Alkaline Phosphatase, Placental (ALPP) gene using HepaRG (AID 2283468)
Method in brief: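 qRT-PCR readout of ALPP mRNA (Fluidigm TaqMan), normalized to ACTB/GAPDH/POLR2A, after 48 h chemical exposure of HepaRG cells; 8-point half-log series, top 100 uM, 0.5% DMSO vehicle. Bidirectional curve fit versus DMSO baseline.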

[16] = read-out: Alpha-fetoprotein (AFP) gene, AFP (gene 174); experiment: LTEA_HepaRG_AFP: Life Technologies and Expression Analysis (LTEA) Assay for Alpha-fetoprotein (AFP) gene using HepaRG (AID 2283472)
Method in brief: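 HepaRG, single lot; 48 h post-plating -> serum-free induction medium; cpd 8-pt, 100 uM top, half-log, 0.5% DMSO, duplicate, 48 h. RNA -> qRT-PCR AFP, norm ACTB/GAPDH/POLR2A. Bidirectional fit vs DMSO.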

[17] = read-out: Cytochrome P450 (CYP1A2), CYP1A2 (gene 1544); experiment: LTEA_HepaRG_CYP1A2: Life Technologies and Expression Analysis (LTEA) Assay for Cytochrome P450 (CYP1A2) using HepaRG (AID 2283479)
Method in brief: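 HepaRG, 48 h exposure, top 100 uM, half-log 8-pt, 0.5% DMSO vehicle, duplicates. Readout: TaqMan qRT-PCR of CYP1A2 mRNA, housekeeping-normalized (ACTB/GAPDH/POLR2A). Gain/loss fit relative to DMSO baseline.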

[18] = read-out: adenosine kinase (ADK) gene, ADK (gene 132); experiment: LTEA_HepaRG_ADK: Life Technologies and Expression Analysis (LTEA) Assay for adenosine kinase (ADK) gene using HepaRG (AID 2283471)
Method in brief: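 Read-out is ADK transcript level measured by qRT-PCR and normalised to three housekeeping genes. Cells are human HepaRG, dosed for 48 h at up to 100 uM in 0.5% DMSO. Gain or loss of signal is fitted against DMSO controls.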

Measured: AC50

Sequence of Apoptosis regulator Bcl-2 (Homo sapiens) (P10415 whole entry, looked up): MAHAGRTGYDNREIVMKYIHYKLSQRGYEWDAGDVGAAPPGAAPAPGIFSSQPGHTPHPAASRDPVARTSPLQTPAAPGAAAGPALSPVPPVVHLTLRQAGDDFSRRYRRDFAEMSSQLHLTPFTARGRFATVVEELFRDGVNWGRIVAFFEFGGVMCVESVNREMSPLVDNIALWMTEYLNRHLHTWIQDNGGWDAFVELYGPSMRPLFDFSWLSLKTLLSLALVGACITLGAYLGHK
Sequence of Broad substrate specificity ATP-binding cassette transporter ABCG2 (Homo sapiens) (Q9UNQ0 whole entry, looked up): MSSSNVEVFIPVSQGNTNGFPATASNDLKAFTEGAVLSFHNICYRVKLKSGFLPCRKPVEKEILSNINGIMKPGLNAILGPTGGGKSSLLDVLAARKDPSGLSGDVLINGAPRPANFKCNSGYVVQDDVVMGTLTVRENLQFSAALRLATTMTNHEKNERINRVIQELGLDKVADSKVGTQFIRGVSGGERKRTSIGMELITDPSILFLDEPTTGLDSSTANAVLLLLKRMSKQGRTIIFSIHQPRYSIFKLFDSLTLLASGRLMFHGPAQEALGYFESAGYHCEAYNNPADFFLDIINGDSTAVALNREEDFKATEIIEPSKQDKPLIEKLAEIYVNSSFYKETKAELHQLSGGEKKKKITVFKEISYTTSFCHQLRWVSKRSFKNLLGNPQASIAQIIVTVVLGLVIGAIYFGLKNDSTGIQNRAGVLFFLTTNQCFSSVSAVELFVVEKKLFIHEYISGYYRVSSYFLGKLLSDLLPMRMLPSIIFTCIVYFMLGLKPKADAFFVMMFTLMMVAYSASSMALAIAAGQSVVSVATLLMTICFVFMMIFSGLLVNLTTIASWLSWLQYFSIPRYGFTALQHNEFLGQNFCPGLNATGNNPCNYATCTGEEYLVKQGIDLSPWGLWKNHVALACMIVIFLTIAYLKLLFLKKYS

CN(C)C(=O)Nc1ccc(Cl)cc1
not listed: [15] | [16] | [17] | [18]
inactive: all other assays above

Nc1cc(Cl)cc(C(=O)O)c1Cl
not listed: [5] | [16] | [17] | [18]
inactive: all other assays above

C=CCc1ccc2c(c1)OCO2
not listed: [5] | [17] | [18]
inactive: all other assays above

O=C(N[C@H](c1ccccc1)[C@@H]1CN2CCC1CC2)c1c(Cl)ccc(C(F)(F)F)c1Cl
active: [1] 13.5 µM | [2] 46.2 µM | [3] 36.3 µM | [5] 71.8 µM | [7] 78.7 µM | [8] 70.3 µM | [10] 75.3 µM | BCL2L11 (gene 10018) 11.3 µM | [11] 72.6 µM | Caspase-3 (Homo sapiens) 70 µM | [17] 84.6 µM
inactive: [4] | [6] | [9] | [12] | [13] | [14]

c1ccc(N=Nc2ccccc2)cc1
active: [17] 50 µM
not listed: [15] | [18]
inactive: all other assays above

Clc1ccc(Cl)c(Cl)c1
active: [4] 50 µM | [15] 9.92 µM | [16] 50 µM | [11] 50 µM | [13] 50 µM | Caspase-3 (Homo sapiens) 50 µM
not listed: [5] | [17] | [18]
inactive: all other assays above

CCOC(=O)[C@]1(c2ccccc2)Oc2ccccc2[C@@H]1N
active: [2] 76.8 µM | [4] 78.7 µM | [6] 50 µM | [8] 87.5 µM | [15] 50 µM | [10] 75.7 µM | [11] 83.3 µM | [12] 88.7 µM
not listed: [5] | [17]
inactive: all other assays above

O=Cc1ccco1
not listed: [5] | [16]
inactive: all other assays above
